Our source for the sensor-assay potency score (higher = more potent) values is the OligoGym collection.
Also: reference of the scale not given here.

The target of one assay is DEF6. Description: pooled miR-30 sensor sort-seq; sequence = guide strand. The note with it: shRNA.
Sequence TTAGGGAGGAGTCACGGTGGGC had a sensor-assay potency score (higher = more potent) of -1.27. Consider TTGAAGAGGCACCAGAGGCGGA, for which the sensor-assay potency score (higher = more potent) is -1.08. On the same count and under the same terms, next, TTCTTCATCTCGCCGAGCTTTC: -1.29. Still for that read-out and setting: next, TTGTCCAGGATGTACTTGTTGA: -0.794. In the case of TTCAGCTGCATCAACTGCTTCA, the sensor-assay potency score (higher = more potent) was 0.367. Sequence TCTTCCAGCAGTCTGGTCTGAG showed a sensor-assay potency score (higher = more potent) of -0.41.

AAGAGCTCCAGGAACTGCCAGA returned a sensor-assay potency score (higher = more potent) of -0.993.

TTCATCTGGACATTCCAGTGTT came in with a sensor-assay potency score (higher = more potent) of 0.421.

The next assay concerns the target DEK. The assay is described as above. The note with it: shRNA.
TTTCCTTTAACTCTTCATCTGT yielded a sensor-assay potency score (higher = more potent) of 0.131. As to TTAATGAGGACACAGTGCCTGG, the sensor-assay potency score (higher = more potent) was -0.975. Same read-out and setting: then TTAACTCTTCATCTGTAGGGGG, with 0.319; and TTATTGTTTCCTTTAACTCTTC, with -0.171; and TAGATTTCTAAGTTCATCGGTT, with 0.499.

TAGTTCACTATTTACACCTGAT had a sensor-assay potency score (higher = more potent) of -0.118. Turning to TTTTACTTTTAGAAGTAGCTTT, the sensor-assay potency score (higher = more potent) was found to be 0.164. In the case of TTCTTTATCTTCATCATCTGAA, the sensor-assay potency score (higher = more potent) was 0.212. TTTAACTCTTCATCTGTAGGGG yielded a sensor-assay potency score (higher = more potent) of 0.332. On the same count and under the same terms, then TAACTCTTCATCTGTAGGGGGT, with 0.328; and ATCATCTGAAGACTCTTCCTTG, with -0.474; and TTTGGAACTGTTTTGATTCTTC, with 0.827.

A further assay deals with DENND3. Described as above. The following applies: shRNA.
In the case of TAGAGCAGCACGTCCACCGCTT, the sensor-assay potency score (higher = more potent) is 0.371. TTGATGATGTAGATGACGGAGT: the sensor-assay potency score (higher = more potent) was -0.511. On the same count and under the same terms, then TATTTATCAGAACTAAACCGTC, with -0.811.

TTCCACACCAGCACCATGCCGT gave a sensor-assay potency score (higher = more potent) of -0.0924. Same read-out and setting: next, TAAATGATTCTTTACATCCCTG: -0.0961; TATCAGAACTAAACCGTCGGCT: 0.0696. TTATCGTCCGTGGACTTGGAGT showed a sensor-assay potency score (higher = more potent) of -1.3. Regarding TTATCAGAACTAAACCGTCGGC, the sensor-assay potency score (higher = more potent) was -0.359. Take TTGTAGAAATCTTTGAATGTTT: the sensor-assay potency score (higher = more potent) was -1.03.

For TAGATGACGGAGTCTTCCGAGC, the sensor-assay potency score (higher = more potent) is -1.16.

TTGAACACGGTCACCTTGCCTT: the sensor-assay potency score (higher = more potent) was -0.0431. Still for that read-out and setting: then TTGGACTTAGAAGCATTCCATT, with -1.49.

The target in the next assay is DEXI. The assay is described as above. The following applies: shRNA.
TAAACATCCATCGCAGCTGCAA yielded a sensor-assay potency score (higher = more potent) of -0.291.

Sequence TACAGGATCAGCACATTGACGA yielded a sensor-assay potency score (higher = more potent) of 0.243. Same read-out and setting: next, TAACCTGAAATGAAGGAGCGAG: -0.355; TTCCTGTAAACATCCATCGCAG: -0.501. ATGTACTCCATGAGGAAGGCGT gave a sensor-assay potency score (higher = more potent) of -1.19. On to TAGAGGGCAGCAGCGGCGGCGG, for which the sensor-assay potency score (higher = more potent) is -1.83.

The sequence TAGTACAGGATCAGCACATTGA returned a sensor-assay potency score (higher = more potent) of -0.394. Same read-out and setting: then TTAAGTAGGCACAACACTCATA, with -0.271.
